From PubChem BioAssay AID1159580 (chemical genetic matrix, 2015)
Several values for one entry are separate records, joined by “and”; a condition that tells them apart may be missing. Equal values may be shown once. The campaign covered roughly 5,500 compounds. About 2,000 (36%) were called active. Not shown: some 18% with an inconclusive outcome. Rule as the data show it: active = normalized growth mostly below about 0.91 (no sharp cut-off); inconclusive = no clear call, values can overlap the other calls; inactive = mostly above about 0.92. The list shows a part of the results.

Assay: chemical genetic growth profiling, strain panel (AID 1159580);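 also: tested at 20 µM; growth read once vehicle control cultures reached saturation at 30 °C; 1 = growth at the plate median or of vehicle wells; lower values mean less growth of the strain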
Details: S. cerevisiae deletion strains, growth OD

Measured: normalized growth

CCCNC(=O)NS(=O)(=O)c1ccc(Cl)cc1
inactive: locus YAL013W, strain DEP1, active compounds read low 1.01 and 0.978 | locus YAL021C, strain ccr4, active compounds read low 1.02 | locus YAL026C, strain drs2, active compounds read low 1.01 | locus YAL030W, strain snc1, active compounds read low 1.01 | locus YAL040C, strain CLN3, active compounds read low 1.09 | locus YBL061C, strain skt5, active compounds read low 1.01 | locus YBR009C, strain hhf1, active compounds read low 1.02 | locus YBR021W, strain FUR4, active compounds read low 1.03 | locus YBR023C, strain chs3, active compounds read low 1.02 | locus YBR171W, strain sec66, active compounds read low 1.01 | locus YBR229C, strain ROT2, active compounds read low 0.993 | locus YBR231C, strain swc5, active compounds read low 1.01 | locus YBR279W, strain paf1, active compounds read low 1.01 | locus YCL011C, strain gbp2, active compounds read low 1 | locus YCL016C, strain dcc1, active compounds read low 1.01 | locus YCL029C, strain bik1, active compounds read low 1.01 | locus YCL061C, strain MRC1 (second series), active compounds read low 0.997 | locus YCL069W, strain vba3, active compounds read low 1.01 | locus YCR088W, strain abp1, active compounds read low 0.996 | locus YDL005C, strain med2, active compounds read low 1.01 | locus YDL035C, strain GPR1, active compounds read low 1 | locus YDL040C, strain nat1, active compounds read low 1.01 | locus YDL074C, strain BRE1, active compounds read low 1.01 | locus YDL101C, strain DUN1, active compounds read low 1.03 | locus YDL134C, strain PPH21, active compounds read low 1 | locus YDL185W, strain tfp1, active compounds read low 1 | locus YDL192W, strain arf1, active compounds read low 1.03 | locus YDR001C, strain nth1, active compounds read low 1.01 | locus YDR069C, strain doa4, active compounds read low 1.03 | locus YDR101C, strain arx1, active compounds read low 1.01 | locus YDR137W, strain rgp1, active compounds read low 0.994 | locus YDR150W, strain NUM1, active compounds read low 0.986 and 1 | locus YDR159W, strain sac3, active compounds read low 1.01 | locus YDR162C, strain NBP2, active compounds read low 0.984 | locus YDR195W, strain ref2 1.03 | locus YDR297W, strain sur2, active compounds read low 1.02 | locus YDR318W, strain mcm21, active compounds read low 1.01 | locus YDR334W, strain swr1, active compounds read low 1.01 | locus YDR335W, strain msn5, active compounds read low 1.02 | locus YDR363W, strain ESC2, active compounds read low 0.97 | locus YDR388W, active compounds read low 1.01 | locus YDR392W, strain spt3, active compounds read low 1 | locus YDR502C, strain sam2, active compounds read low 1.05 | locus YEL003W, strain gim4, active compounds read low 1.02 | locus YEL037C, strain rad23, active compounds read low 1.01 | locus YEL061C, strain CIN8 (second series), active compounds read low 1.02 | locus YEL061C, strain CIN8, active compounds read low 0.997 | locus YER002W, strain NOP16, active compounds read low 1.01 | locus YER015W, strain faa2, active compounds read low 1.02 | locus YER016W, strain bim1, active compounds read low 0.989 | locus YER110C, active compounds read low 0.998 | locus YER111C, strain swi4, active compounds read low 1.02 | locus YER155C, strain BEM2 (second series), active compounds read low 1.03 | locus YER155C, strain BEM2, active compounds read low 1.01 | locus YER167W, strain BCK2, active compounds read low 1 | locus YFR010W, strain ubp6, active compounds read low 1.04 | locus YGL078C, strain dbp3, active compounds read low 1.02 | locus YGL167C, strain pmr1, active compounds read low 0.991 | locus YGL173C, strain kem1, active compounds read low 1.02 | locus YGL227W, strain vid30, active compounds read low 1.02 | locus YGL240W, strain doc1, active compounds read low 1.03 | locus YGL248W, strain PDE1, active compounds read low 1.03 | locus YGL253W, strain hxk2, active compounds read low 1.01 | locus YGR135W, strain pre9, active compounds read low 1.05 | locus YGR229C, strain SMI1, active compounds read low 0.994 | locus YGR252W, strain gcn5, active compounds read low 1.07 | locus YHR013C, strain ard1, active compounds read low 1.05 | locus YHR027C, strain rpn1, active compounds read low 1.01 | locus YHR030C, strain SLT2, active compounds read low 0.991 and 1.01 | locus YHR079C, strain IRE1 (second series), active compounds read low 1.01 | locus YHR079C, strain IRE1, active compounds read low 0.986 | locus YHR094C, strain hxt1, active compounds read low 1.01 | locus YHR129C, strain ARP1, active compounds read low 1.01 | locus YHR142W, strain chs7, active compounds read low 1.04 | locus YHR200W, strain rpn10, active compounds read low 1.01 | locus YIL066C, strain RNR3, active compounds read low 0.998 | locus YIL073C, strain SPO22, active compounds read low 1.02 | locus YIL125W, strain kgd1, active compounds read low 0.997 | locus YIR030C, strain dcg1, active compounds read low 0.997 | locus YJL092W, strain hpr5, active compounds read low 1 | locus YJL095W, strain BCK1 (second series), active compounds read low 1.02 | locus YJL095W, strain BCK1, active compounds read low 1.05 and 0.979 | locus YJL115W, strain asf1, active compounds read low 1.02 | locus YJL129C, strain trk1, active compounds read low 1.02 | locus YJL134W, strain LCB3, active compounds read low 0.996 | locus YJL154C, strain vps35, active compounds read low 1.01 | locus YJL164C, strain tpk1, active compounds read low 1.01 | locus YJL166W, strain qcr8, active compounds read low 1.01 | locus YJL168C, strain set2, active compounds read low 1.01 | locus YJL187C, strain SWE1 (second series), active compounds read low 1.03 | locus YJR043C, strain POL32, active compounds read low 1 | locus YJR066W, strain TOR1, active compounds read low 0.983 | locus YKL009W, strain mrt4, active compounds read low 1.01 | locus YKL068W, active compounds read low 0.984 | locus YKL085W, strain MDH1 (second series), active compounds read low 0.979 | locus YKL085W, strain MDH1, active compounds read low 0.979 | locus YKL160W, strain elf1, active compounds read low 1.02 | locus YKR001C, strain vps1, active compounds read low 0.992 | locus YKR026C, strain gcn3, active compounds read low 0.99 | locus YKR091W, strain srl3, active compounds read low 1.01 | locus YLL001W, strain dnm1, active compounds read low 1.01 | locus YLL026W, active compounds read low 1.02 | locus YLL041C, strain sdh2, active compounds read low 0.991 | locus YLR027C, strain aat2, active compounds read low 1.01 | locus YLR039C, strain RIC1, active compounds read low 0.967 | locus YLR058C, strain SHM2, active compounds read low 1.02 | locus YLR102C, strain apc9, active compounds read low 1 | locus YLR113W, strain HOG1, active compounds read low 0.99 | locus YLR221C, strain rsa3, active compounds read low 1 | locus YLR258W, strain gsy2, active compounds read low 1.01 | locus YLR262C, strain YPT6 (second series), active compounds read low 1 | locus YLR262C, strain YPT6, active compounds read low 0.977 | locus YLR268W, strain sec22, active compounds read low 1.01 | locus YLR320W, strain mms22, active compounds read low 1.02 | locus YLR330W, strain CHS5, active compounds read low 1 | locus YLR342W, strain FKS1 (second series), active compounds read low 0.984 | locus YLR342W, strain FKS1, active compounds read low 1.02 | locus YLR357W, strain rsc2, active compounds read low 1.03 | locus YLR370C, strain arc18, active compounds read low 1.02 | locus YLR371W, strain rom2, active compounds read low 0.997 | locus YLR384C, strain iki3, active compounds read low 1.03 | locus YLR418C, strain cdc73, active compounds read low 1.08 | locus YML016C, strain PPZ1, active compounds read low 0.997 | locus YML032C, strain rad52, active compounds read low 0.996 | locus YML120C, strain ndi1, active compounds read low 1.02 | locus YML124C, strain tub3, active compounds read low 0.997 | locus YMR058W, strain fet3, active compounds read low 1 | locus YMR078C, strain ctf18, active compounds read low 1 | locus YMR125W, strain sto1, active compounds read low 1 | locus YMR129W, active compounds read low 1.01 | locus YMR205C, strain PFK2, active compounds read low 1.02 | locus YMR223W, strain ubp8, active compounds read low 1.03 | locus YMR231W, strain pep5, active compounds read low 1.01 | locus YMR263W, strain SAP30, active compounds read low 0.991 | locus YMR307W, strain GAS1, active compounds read low 1.09 | locus YNL067W, strain RPL9B, active compounds read low 1.03 | locus YNL071W, strain lat1, active compounds read low 1.03 | locus YNL128W, strain TEP1, active compounds read low 1.01 | locus YNL153C, strain GIM3, active compounds read low 1.02 and 1.01 | locus YNL175C, strain NOP13, active compounds read low 1.02 | locus YNL183C, strain NPR1, active compounds read low 0.935 | locus YNL197C, strain WHI3, active compounds read low 1.02 | locus YNL209W, strain ssb2, active compounds read low 1 | locus YNL224C, strain SQS1, active compounds read low 0.983 | locus YNL233W, strain BNI4, active compounds read low 1.02 | locus YNL248C, strain rpa49, active compounds read low 1.09 | locus YNL250W, strain rad50, active compounds read low 1 | locus YNL271C, strain bni1, active compounds read low 1.01 | locus YNL298W, strain CLA4, active compounds read low 0.99 | locus YNL307C, strain MCK1, active compounds read low 1.01 | locus YNL322C, strain KRE1 (second series), active compounds read low 1 | locus YNL322C, strain KRE1, active compounds read low 0.988 | locus YNR049C, strain mso1, active compounds read low 1.02 | locus YNR052C, strain pop2, active compounds read low 1.01 | locus YOL012C, strain htz1 0.677 | locus YOL147C, strain pex11, active compounds read low 0.996 | locus YOR001W, strain rrp6, active compounds read low 1.02 | locus YOR061W, strain CKA2, active compounds read low 1.01 | locus YOR069W, strain VPS5, active compounds read low 0.992 | locus YOR070C, strain gyp1, active compounds read low 1.01 | locus YOR080W, strain dia2, active compounds read low 1.03 | locus YOR083W, strain WHI5 (second series), active compounds read low 0.985 | locus YOR083W, strain WHI5, active compounds read low 1.01 | locus YOR106W, strain vam3, active compounds read low 1.01 | locus YOR136W, strain idh2, active compounds read low 1 | locus YOR144C, strain elg1, active compounds read low 1.01 | locus YOR184W, strain ser1, active compounds read low 1.01 | locus YOR231W, strain MKK1, active compounds read low 0.971 | locus YOR265W, strain rbl2, active compounds read low 1.01 | locus YOR270C, strain vph1, active compounds read low 1.01 | locus YOR290C, strain snf2, active compounds read low 1.02 | locus YOR316C, strain cot1, active compounds read low 1 | locus YPL051W, strain arl3, active compounds read low 1.02 | locus YPL078C, strain atp4, active compounds read low 1.02 | locus YPL106C, strain sse1, active compounds read low 1.03 | locus YPL240C, strain hsp82, active compounds read low 1.01 | locus YPL241C, strain CIN2, active compounds read low 0.997 | locus YPL256C, strain CLN2, active compounds read low 0.975 | locus YPR119W, strain clb2, active compounds read low 0.999 | locus YPR141C, strain kar3, active compounds read low 1 | locus YPR163C, strain tif3, active compounds read low 1 | locus YPR167C, strain met16, active compounds read low 1 | strain wtn01, active compounds read low 1.01
